The text below walks through data of PubChem BioAssay (NCI).

This is part of a sample that, as a whole, favours compounds with a hit. Of some 83,000 tested, about 20% had one in any assay.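 Each cell line was grown in a 96-well plate and treated with one concentration of compound for 48 hours. Values below 10 were considered active.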 A number with no mark means an inactive call. The source made the active and inactive calls.

Common to all, as to experiment: NCI-60 one-dose screen, 48 h (100 = growth as untreated, 0 = no growth, -100 = all killed)
In one assay the test system is SK-MEL-2 melanoma. As to conditions: 10 µM unless noted.
For the next assay, the system named is EKVX NSCLC. As to conditions: 10 µM unless noted.
The next assay relates to SN12C renal. As to conditions: 10 µM unless noted.
In the next assay the test system is UO-31 renal. As to conditions: 10 µM unless noted.
The next assay concerns TK-10 renal. Particulars: 10 µM unless noted.
The test system of a further assay is ACHN renal. Particulars: 10 µM unless noted.
In another assay the test system is A498 renal. Particulars: 10 µM unless noted.
Another assay deals with CCRF-CEM leukemia. Particulars: 10 µM unless noted.
In a further assay the test system is MOLT-4 leukemia. As to conditions: 10 µM unless noted.
The subject of another assay is SR leukemia. Particulars: 10 µM unless noted.
Another assay concerns RPMI-8226 leukemia. As to conditions: 10 µM unless noted.
For a further assay, the system named is OVCAR-8 ovarian. Particulars: 10 µM unless noted.
Another assay concerns OVCAR-5 ovarian. Particulars: 10 µM unless noted.
A further assay concerns OVCAR-4 ovarian. Particulars: 10 µM.
The test system of the next assay is SK-OV-3 ovarian. As to conditions: 10 µM unless noted.
For the next assay, the system named is IGROV1 ovarian. Particulars: 10 µM unless noted.
The next assay relates to OVCAR-3 ovarian. Particulars: 10 µM unless noted.
The test system of the next assay is NCI/ADR-RES ovarian. Particulars: 10 µM unless noted.
In a further assay the test system is HS 578T breast. As to conditions: 10 µM unless noted.

Turning to `CC[C@]1(O)CC2CN(CCc3c([nH]c4ccccc34)[C@@](C(=O)OC)(c3cc4c(cc3OC)N(C=O)[C@H]3[C@@](O)(C(=O)OC)[C@H](OC(C)=O)[C@]5(CC)C=CCN6CC[C@]43[C@@H]65)C2)C1` (stereo not given in full), the growth in the assay on SK-MEL-2 melanoma is 18.8%; in the assay with EKVX NSCLC, 47.4%; in the assay on SN12C renal, 26.6%; in the assay on UO-31 renal it was 56.3%; in the assay with TK-10 renal, 74.2%; in the assay with ACHN renal, 34.4%. The growth in the assay with A498 renal is -17.9% (active); in the assay on CCRF-CEM leukemia it was 2.51% (active); in the assay on MOLT-4 leukemia, 21.6%; with SR leukemia, 13%; in the assay with RPMI-8226 leukemia it was 18.7%; in the assay on OVCAR-8 ovarian, 13.2%. Besides, the growth in the assay on OVCAR-5 ovarian was 32.2%; in the assay on OVCAR-4 ovarian, 43%; in the assay with SK-OV-3 ovarian, 4.03% (active); in the assay with IGROV1 ovarian it was 39.4%; in the assay with OVCAR-3 ovarian, -49.2% (active); with NCI/ADR-RES ovarian, 11.3%.
Take `O=[N+]([O-])c1cc([N+](=O)[O-])c(NN=C(c2ccc(O)cc2)c2ccc(O)cc2)cc1Cl`: the growth in the assay with SK-MEL-2 melanoma was -94% (active); in the assay with EKVX NSCLC, 38.8%; in the assay on SN12C renal, -78.6% (active); in the assay with UO-31 renal it was -98.4% (active); with TK-10 renal, -57% (active); in the assay with ACHN renal, -62.7% (active). The growth is 73.4% in the assay with A498 renal; 82.1% in the assay with CCRF-CEM leukemia; 53.4% in the assay on MOLT-4 leukemia; 18.8% in the assay with SR leukemia; 67% in the assay on RPMI-8226 leukemia; -76.6% (active) with OVCAR-8 ovarian. For the same compound, the growth in the assay on OVCAR-5 ovarian was 78.1%; in the assay with OVCAR-4 ovarian, -47.7% (active); in the assay with SK-OV-3 ovarian it was 99.5%; in the assay on OVCAR-3 ovarian, -94.6% (active); in the assay with HS 578T breast it was -55.6% (active); in the assay with NCI/ADR-RES ovarian, -56.8% (active).
On to `COc1cc(NCc2cn(-c3ccc(C(=O)O)cc3)nc2-c2ccc(C(=O)O)cc2)cc(OC)c1OC`, for which the growth is 102% in the assay with SK-MEL-2 melanoma; 93.1% with EKVX NSCLC; 94.7% with SN12C renal; 88.9% in the assay with UO-31 renal; 91.6% in the assay on TK-10 renal; 102% in the assay with ACHN renal. Further, the growth with A498 renal was 66%; in the assay on CCRF-CEM leukemia, -17.9% (active); in the assay with MOLT-4 leukemia it was 110%; with SR leukemia, 114%; with RPMI-8226 leukemia it was 93.2%; with OVCAR-8 ovarian, 101%. Moreover, the growth in the assay with OVCAR-5 ovarian was 94.8%; with OVCAR-4 ovarian, 94.4%; in the assay with IGROV1 ovarian it was 97.1%; in the assay with OVCAR-3 ovarian, 106%; with HS 578T breast, 95.6%; in the assay on NCI/ADR-RES ovarian it was 107%.
As for `CCCn1ccnc1C(O)c1ccc(OCc2ccccc2)c(OC)c1` (stereo not given), the growth is 91.3% with SK-MEL-2 melanoma; 89.3% in the assay with EKVX NSCLC; 92.3% in the assay on SN12C renal; 63.7% with UO-31 renal; 77.8% with TK-10 renal; 93.6% in the assay with ACHN renal. Also, the growth in the assay on A498 renal was 102%; in the assay with CCRF-CEM leukemia it was 94%; in the assay on MOLT-4 leukemia, 98.5%; in the assay with SR leukemia, 96.1%; in the assay with RPMI-8226 leukemia it was 93.9%; in the assay on OVCAR-8 ovarian, 96.7%. The growth was 93.3% with OVCAR-5 ovarian; 96.5% in the assay with OVCAR-4 ovarian; 87.7% in the assay on SK-OV-3 ovarian; 96.9% in the assay with IGROV1 ovarian; 95.7% in the assay on OVCAR-3 ovarian; 109% in the assay with HS 578T breast. In the assay on NCI/ADR-RES ovarian, the growth is 91.3%.
As for `COc1cc(-c2nc(SCCC(C)C)nc(Nc3ccc(S(N)(=O)=O)cc3)c2C#N)cc(OC)c1OC`, the growth is 51.4% with SK-MEL-2 melanoma; 45.1% in the assay with EKVX NSCLC; 26.4% with SN12C renal; 14.7% in the assay on UO-31 renal; 50% in the assay on TK-10 renal; 29.5% with ACHN renal. The growth in the assay on A498 renal is 43.5%; in the assay with CCRF-CEM leukemia it was 14.1%; in the assay with MOLT-4 leukemia, 1.98% (active); in the assay with SR leukemia, -18.5% (active); in the assay on RPMI-8226 leukemia it was -0.242% (active); in the assay on OVCAR-8 ovarian it was 29.9%. For the same compound, the growth is 53.9% in the assay with OVCAR-5 ovarian; 19.8% in the assay with OVCAR-4 ovarian; 76.5% in the assay with SK-OV-3 ovarian; 40.5% in the assay with IGROV1 ovarian; 32.5% with OVCAR-3 ovarian; 40.5% in the assay on HS 578T breast. The growth with NCI/ADR-RES ovarian is 37.6%.
For the compound `CCOc1ccc2sc(NS(=O)(=O)c3ccc(N)cc3)nc2c1`, the growth in the assay on SK-MEL-2 melanoma was 109%; with EKVX NSCLC it was 103%; in the assay on SN12C renal it was 98.2%; in the assay with UO-31 renal it was 91.2%; in the assay on TK-10 renal, 124%; with ACHN renal, 108%. In addition, the growth is 115% with A498 renal; 99.1% in the assay with CCRF-CEM leukemia; 104% in the assay with MOLT-4 leukemia; 95.4% in the assay with SR leukemia; 96.5% in the assay with RPMI-8226 leukemia; 105% in the assay with OVCAR-8 ovarian. For the same compound, the growth in the assay with OVCAR-5 ovarian was 109%; in the assay on OVCAR-4 ovarian, 105%; in the assay with SK-OV-3 ovarian, 101%; in the assay with IGROV1 ovarian it was 95.8%; in the assay on OVCAR-3 ovarian, 115%; with HS 578T breast it was 106%. Besides, the growth in the assay with NCI/ADR-RES ovarian was 113%.
Turning to `Cc1nn(-c2ccccc2)c(N2CCOCC2)c1-c1nc2ccc([N+](=O)[O-])cc2[nH]1`, the growth in the assay with SK-MEL-2 melanoma was 110%; in the assay on EKVX NSCLC it was 106%; in the assay with SN12C renal, 95.2%; in the assay on UO-31 renal it was 81.4%; with TK-10 renal, 100%; with ACHN renal, 105%. Further, the growth was 76.3% in the assay on A498 renal; 92.6% in the assay on CCRF-CEM leukemia; 85.7% in the assay with MOLT-4 leukemia; 87.2% with SR leukemia; 97.6% in the assay on RPMI-8226 leukemia; 102% in the assay with OVCAR-8 ovarian. Also, the growth with OVCAR-5 ovarian is 108%; in the assay on OVCAR-4 ovarian it was 98.9%; with SK-OV-3 ovarian it was 135%; in the assay with IGROV1 ovarian, 111%; in the assay on OVCAR-3 ovarian, 110%; in the assay with NCI/ADR-RES ovarian, 105%.
Regarding `C=C(C)C1CCC2(C(=O)O)CCC3(C)C(CCC4C5(C)CCC(OC(=O)NCc6ccccc6)C(C)(C)C5CCC43C)C12` (stereo not given), the growth in the assay with SK-MEL-2 melanoma was 54.6%; in the assay with EKVX NSCLC, 29.1%; in the assay with SN12C renal, 42.3%; in the assay with UO-31 renal, 40.3%; in the assay on TK-10 renal, 59.2%; in the assay on ACHN renal, 30.3%. In addition, the growth in the assay with A498 renal was 56.3%; in the assay on CCRF-CEM leukemia, 36.6%; in the assay on MOLT-4 leukemia, 29.4%; in the assay on SR leukemia, 41.7%; with RPMI-8226 leukemia, 8.22% (active); in the assay with OVCAR-8 ovarian, 45.5%. Further, the growth in the assay with OVCAR-5 ovarian is 75.6%; in the assay with OVCAR-4 ovarian, 30.7%; in the assay on SK-OV-3 ovarian it was 68.9%; with OVCAR-3 ovarian, 19%; with HS 578T breast, 84.7%; in the assay on NCI/ADR-RES ovarian, 44.8%.
Regarding `C[C@H]1[C@H](C)CC[C@]2(C(=O)O)CC[C@]3(C)C(=CC[C@@H]4[C@@]5(C)C/C(=C/c6ccco6)C(=O)C(C)(C)[C@@H]5CC[C@]43C)[C@H]12`, the growth in the assay on SK-MEL-2 melanoma is -64% [100 µM] (active); with EKVX NSCLC it was -68.4% [100 µM] (active); in the assay with SN12C renal, -56% [100 µM] (active); in the assay on UO-31 renal, -99.5% [100 µM] (active); with TK-10 renal, -73.4% [100 µM] (active); with ACHN renal it was -97.9% [100 µM] (active). Moreover, the growth was -56.2% [100 µM] (active) in the assay with A498 renal; -26.4% [100 µM] (active) in the assay with CCRF-CEM leukemia; -10.8% [100 µM] (active) in the assay with MOLT-4 leukemia; 31.2% [100 µM] in the assay on SR leukemia; -19.3% [100 µM] (active) in the assay on RPMI-8226 leukemia; -19% [100 µM] (active) in the assay on OVCAR-8 ovarian. Further, the growth was -48.8% [100 µM] (active) with OVCAR-5 ovarian; -17.3% [100 µM] (active) in the assay with SK-OV-3 ovarian; -59.6% [100 µM] (active) with IGROV1 ovarian; -74.5% [100 µM] (active) with OVCAR-3 ovarian; -13.9% [100 µM] (active) in the assay with HS 578T breast; -58.9% [100 µM] (active) in the assay on NCI/ADR-RES ovarian.
